About 200 (0.44%) of roughly 45,000 compounds were called active. About 7% were inconclusive and are not listed. The sample as a whole holds a higher share of actives than the screen did. Unmarked numbers belong to inactive results. The call rests on the fitted dose curve; in most records, active means well fitted activation curve with a large enough effect; inconclusive means small, poorly fitted or top-dose-only effect; inactive means no such curve, though single readings can be large or run the other way.
Test: qHTS of TDP-43 Inhibitors: NCGC Sytravon Library Screen; further: nearly all actives have a fitted effect of over 55% in size; on growth rescue (activation): 0% is about no effect
Details: yeast TDP-43 toxicity rescue, BacTiter-Glo growth, 24 h; series mostly up to 46.1 µM; growth rescue (activation): at the top concentration
Description: The goal of this project is to identify new chemical probes capable of reversing the toxicity associated with TDP-43 which is associated with frontotemporal lobar degeneration and amyotrophic lateral sclerosis. These compounds will provide a complementary approach to deciphering the tangled mechanisms of toxicity and protection that we have uncovered through genome-wide genetic screens and are beginning to uncover in a large-scale proteomics analysis with mass spectroscopy. To this end, a miniaturized assay was developed to be screened against the Molecular Libraries Small Molecule Repository (MLSMR) to discover TDP-43 inhibitors. Please note that in the set-up this yeast-based assay compounds that inhibit as TDP-43, have a read-out as activators. NIH Chemical Genomics Center [NCGC] NIH Molecular Libraries Probe Centers Network [MLPCN] Assay Submitter (PI): Susan Lindquist, Whitehead Institute/MIT MLPCN Grant: R21 NS060957
Dispense 2.5 microL yeast galactose medium per 1536-well plate, pin compound, dispense 2.5 microL TDP-43 expressing yeast in galactose medium at OD600=0.02 (pregrown in raffinose medium to mid-log phase) per well, incubate for 24 hr at 30 deg C, and cell growth will be measured using 5 microL of Bactiter/Glo reagent to entire plate and read using Luminescence Protocol in ViewLux.
For CC(C)(C)NC(=O)C(=O)NN=C1CCCCCCC1, the “growth rescue (activation)” value was 5%. With Cc1ccc(C)c(S(=O)(=O)N2CCN(c3ncnc4sccc34)CC2)c1 the Potency was 11.2 µM (active). With Nn1c(SCC(=O)Nc2ccc3c(c2)CCC3)nnc1C1CC1 the “growth rescue (activation)” value was 12%. With CC(NC(=O)COC(=O)c1cc(=O)[nH]c2ccccc12)c1ccccc1 (centres undefined) the “growth rescue (activation)” value was -3.18%. In the case of CN(C)S(=O)(=O)Oc1ccccc1C(=O)Nc1ccccc1Cl, the “growth rescue (activation)” value is reported as 5.76%. With Cc1ccc(S(=O)(=O)N(Cc2ccc(Cl)cc2)c2ccccc2C(=O)NCc2cccnc2)cc1 the “growth rescue (activation)” value was 18.2%. For COc1ccccc1OCc1ccc(C(=O)NC(C)c2ccccc2)o1 (centres undefined), the “growth rescue (activation)” value was -10.7%. With Cc1noc(/C=C/c2ccco2)c1S(=O)(=O)N1CCC(C(=O)Nc2ccc(Cl)cn2)CC1 the “growth rescue (activation)” value was 3.65%. With Cc1cc(=O)[nH]c(SCC(=O)Nc2ccc(Br)cc2)n1 the “growth rescue (activation)” value was 0.754%. For CC(C)(C)SCCNC(=O)c1cccc([N+](=O)[O-])c1, the “growth rescue (activation)” value was 3.85%. With C=CCN1C(=O)C(O)(CC(=O)c2ccccn2)c2ccccc21 (centres undefined) the “growth rescue (activation)” value was 2.18%. In the case of CCc1ccc(OC2(C)CCN(CCOc3ccc(C)cc3)C2)cc1 (centres undefined), the “growth rescue (activation)” value is reported as 16.9%. For COc1cc(C(c2c(NC(=O)c3ccco3)sc(C)c2C)N2CCOCC2)cc(OC)c1OC (centres undefined), the “growth rescue (activation)” value was 20.2%. For O=C(c1cccc(S(=O)(=O)N2CCCC2)c1)N(Cc1ccco1)C1CCS(=O)(=O)C1 (centres undefined), the “growth rescue (activation)” value was 2.24%. With c1cc(-c2ccc3[nH]ccc3c2)n2ccnc2c1 the “growth rescue (activation)” value was -5.58%. In the case of CCOC(=O)/C(=N\Nc1ccccc1Cl)N(C)C1CCS(=O)(=O)C1 (centres undefined), the “growth rescue (activation)” value is reported as 17.3%. In the case of CC1(C(=O)NS(=O)(=O)c2ccc(Cl)cc2)CCN1C(=O)CC1CCCC1 (centres undefined), the “growth rescue (activation)” value is reported as 5.06%. In the case of CC(=O)N1CCN(C(=O)C2(NC(=O)Nc3ccc(C)cc3)CCCCC2)CC1, the “growth rescue (activation)” value is reported as 14.2%. For CCN(CC)C(=O)CN(c1cccc([N+](=O)[O-])c1)S(=O)(=O)c1ccccc1, the “growth rescue (activation)” value was -34.4%. With NS(=O)(=O)c1cccc(NC(=O)CN2CCCc3ccccc32)c1 the “growth rescue (activation)” value was 12.9%. In the case of S=C(Nc1ccc(Br)cc1Cl)NC1CCN(Cc2ccccc2)CC1, the “growth rescue (activation)” value is reported as 1.2%. For COc1cccc(CC2(CO)CCN(Cc3cnc(-c4cccc(C)c4)nc3)CC2)c1, the “growth rescue (activation)” value was 8.67%. In the case of O=C1NC(c2ccc(-c3ccccc3[N+](=O)[O-])o2)C(C(=O)c2ccc(Cl)cc2)C(O)(C(F)(F)F)N1 (centres undefined), the “growth rescue (activation)” value is reported as 7.15%. In the case of OC[C@@H]1CN(Cc2ccc3c(c2)OCO3)C[C@H](n2cnc3c(NCc4ccco4)ncnc32)O1, the “growth rescue (activation)” value is reported as 8.28%. With CCN(CC(=O)Nc1ccccc1C(=O)NC1CC1)Cc1cccs1 the “growth rescue (activation)” value was 14.9%. In the case of CN(Cc1nc2ccccc2s1)C(=O)c1ccc(F)cc1, the “growth rescue (activation)” value is reported as 0.189%. In the case of COc1ccc(OCC(=O)Nc2cc(C)c(Cl)cc2OC)c([N+](=O)[O-])c1, the “growth rescue (activation)” value is reported as 12.2%. For Oc1ccccc1C=NC1CCCCC1N=Cc1ccccc1O (centres undefined), the “growth rescue (activation)” value was 1.52%. For COc1ccc(CNC(=O)C(c2ccc(O)cc2)N(Cc2ccco2)C(=O)c2snc(C(N)=O)c2N)cc1 (centres undefined), the “growth rescue (activation)” value was -7.37%. In the case of Cn1c(NCc2cccnc2)nc2cc(-c3ccc(F)cc3)sc2c1=O, the “growth rescue (activation)” value is reported as 0.425%. For O=C(CN1C(=O)NC2(CCCC2)C1=O)NCC1CCCO1 (centres undefined), the “growth rescue (activation)” value was -2.83%. With CC(C)(C)c1ccccc1NC(=O)CN1C(=O)NC2(CCCC2)C1=O the “growth rescue (activation)” value was -20.9%. For Cc1ccc(SCC(=O)NNC(=O)c2ccc(S(C)(=O)=O)cc2)cc1, the “growth rescue (activation)” value was -21.6%. For Cc1ccc(C)c(NC(=O)c2ccc3nccnc3c2)c1, the “growth rescue (activation)” value was -4.87%. With O=C1c2ccccc2C(=O)c2c1cccc2N1CCN(C/C=C/c2ccccc2)CC1 the “growth rescue (activation)” value was 24.5%. For CC(C)(C)c1ccc(CN2C(=O)c3ccccc3S2(=O)=O)cc1, the “growth rescue (activation)” value was -10.6%. In the case of CC(OC(=O)c1ccc(Cl)cc1O)C(=O)NCCC1=CCCCC1 (centres undefined), the “growth rescue (activation)” value is reported as -10.8%. In the case of CC1CN(C(=S)SCC(=O)c2ccccc2)CC(C)O1 (centres undefined), the “growth rescue (activation)” value is reported as 20.5%. With CCOc1ccc(S(=O)(=O)N2CCC(C(=O)NCc3ccccn3)CC2)cc1Cl the “growth rescue (activation)” value was -4.66%. With N/C(=N\OC(=O)c1ccc2c(c1)OCO2)c1ccc(Br)cc1 the Potency was 3.55 µM (active). In the case of Cc1nn(-c2ccccc2)c2c1C(c1cccc([N+](=O)[O-])c1)N(c1ccccc1)C(=O)N2 (centres undefined), the “growth rescue (activation)” value is reported as -1.22%. With COc1ccc(C(C(=O)NC2CCCC2)N(CCCO)C(=O)Cn2nnc(-c3ccc(C)o3)n2)cc1 (centres undefined) the “growth rescue (activation)” value was -3.96%. For Cc1ccc(-c2noc(CNC(=O)c3ccoc3C)n2)cc1, the “growth rescue (activation)” value was -6.36%. With CCOC(=O)Cc1csc(NC(=O)CSc2ccc(Br)cc2)n1 the Potency was 12.6 µM (active). With O=C(c1ccc(F)cc1)N1CCC(n2nnc3ccccc32)CC1 the “growth rescue (activation)” value was 1.07%. For CNCC(O)CN1CCN(c2ccccc2OC)CC1 (centres undefined), the “growth rescue (activation)” value was -12.4%. For CC(C)N(C)C(=O)CCc1nnc(CCc2c[nH]c3ccccc23)o1, the “growth rescue (activation)” value was -2.17%. With COc1ccc(C(=O)Nc2ccc(N3CCC(C)CC3)cc2)cc1Br the “growth rescue (activation)” value was 5.41%. For Cn1cc(CN2CCCCC2c2ccccn2)c(-c2ccc3c(c2)OCCO3)n1 (centres undefined), the “growth rescue (activation)” value was -18.4%. In the case of COc1ccc(N2CCN(c3ccc([N+](=O)[O-])cc3Cl)CC2)cc1, the “growth rescue (activation)” value is reported as 3.99%. For CCOC(=O)C1CCN(C(=O)COc2cccc3ccccc23)CC1, the “growth rescue (activation)” value was 14.4%. For O=C1c2ccccc2S(=O)(=O)N1CC(O)Cn1c2ccccc2c2ccccc21 (centres undefined), the Potency was 12.6 µM (active). With Cc1ccc(OCc2n[nH]c(=S)n2-c2ccc(C)cc2)cc1 the “growth rescue (activation)” value was 12.9%. With COCCCNc1ccn2nc(-c3ccc(CC(C)C)cc3)cc2n1 the “growth rescue (activation)” value was -47.9%. With Cc1ccc(Cl)cc1NC(=S)N(CCN(C)C)Cc1cccs1 the “growth rescue (activation)” value was 18.7%. In the case of COc1ccc(-c2nn(C)c(=O)c3ccccc23)cc1CNC(=O)C1CCCCC1, the “growth rescue (activation)” value is reported as 10.4%. With CCOc1ccc(NC(=O)CCC(=O)NNC(=O)NC2CCCCC2)cc1 the “growth rescue (activation)” value was -6.88%. With COCCCNC(=S)N1CCCC(c2nc3cc(C)c(C)cc3[nH]2)C1 (centres undefined) the “growth rescue (activation)” value was 8.91%. In the case of O=C(NCc1ccc(F)cc1)c1cc(C2CCCCN2C(=O)c2cccs2)on1 (centres undefined), the “growth rescue (activation)” value is reported as 22.8%. With O=C(CCc1c[nH]c2ccccc12)NCCOc1ccccc1 the “growth rescue (activation)” value was -0.599%. For Cc1ccc(NC(=O)CN(C)C(=O)c2ccc(Br)o2)cc1, the “growth rescue (activation)” value was -3.69%. For CN(CC(=O)NC(=O)Nc1ccccc1F)Cc1ccccc1, the “growth rescue (activation)” value was -6.54%. In the case of COc1ccc(-c2ccc(C(=O)NC(C)C)c3occc23)c(C)c1, the Potency is reported as 15.8 µM (active). For O=C(CN1C(=O)NC2(CCCCCC2)C1=O)Nc1ccc([N+](=O)[O-])cc1, the “growth rescue (activation)” value was 26.5%. In the case of CC(C)c1nc2sc3c(c2c(=O)n1N)CC(C)(C)OC3, the “growth rescue (activation)” value is reported as 20.6%. For COc1ccc(C(=O)NC2CCN(C(=O)Nc3ccc(F)cc3)CC2)cc1, the “growth rescue (activation)” value was 4.62%. With CC(C)c1ccc(N(C(=O)c2ccco2)C(C(=O)NC2CCCC2)c2cccnc2)cc1 (centres undefined) the “growth rescue (activation)” value was 13.8%. With CSc1ccc(C(=O)C2CCCN(C(=O)c3ccc(C)nc3)C2)cc1 (centres undefined) the “growth rescue (activation)” value was 7.96%. In the case of CCNC(=O)C1(C)CCCN(Cc2noc(-c3ccccc3OC)n2)C1 (centres undefined), the “growth rescue (activation)” value is reported as 8.22%. In the case of COc1ccc(N(C)S(=O)(=O)c2cccc3nsnc23)cc1, the “growth rescue (activation)” value is reported as 21.5%. With O=C(NNS(=O)(=O)c1ccc(F)cc1)C1CCCCC1 the “growth rescue (activation)” value was 15.8%. With Cc1ccc(C)c(NC(=O)CN(C)C(=O)COc2ccc3ccccc3c2)c1 the “growth rescue (activation)” value was -0.898%. In the case of O=C(O)CC1(CC(=O)Nc2cccc(C(F)(F)F)c2)CCCC1, the “growth rescue (activation)” value is reported as 19.5%. For O=c1[nH]oc(O)c1-c1ncc(C(F)(F)F)cc1Cl, the “growth rescue (activation)” value was -3.8%. With OC(c1ccc(F)cc1)c1ncc(-c2cccc(C(F)(F)F)c2)[nH]1 (centres undefined) the “growth rescue (activation)” value was 14.7%. For COc1ccc(S(=O)(=O)N2CCOCC2)cc1NC(=O)CSc1nnc(NC2CC2)s1, the “growth rescue (activation)” value was 8.11%. In the case of O=C(NC1CC1)C(Cc1ccccc1)NS(=O)(=O)c1ccccc1F (centres undefined), the “growth rescue (activation)” value is reported as 5.63%. In the case of O=C(Nc1ccc(F)cc1)N1CCN(c2ccc(F)cc2)CC1, the “growth rescue (activation)” value is reported as -2.13%. With CN(CCc1ccccn1)C(=O)CCC1CCCN(Cc2ccccc2OC(F)F)C1 (centres undefined) the “growth rescue (activation)” value was 1.51%.
Potency means the concentration at half of the fitted maximal effect.
